Reference: PubChem BioAssay (Tox21)
A number with no mark means an inactive call. Inconclusive results are not listed. Where a call stands in place of a potency, no number is given. Calls of active or inactive are those of the source. Unless noted, calls follow the shape of the dose curve; as a rule, active = well fitted curve in the direction sought with a large enough effect in the repeat runs; inconclusive = weak or mixed curves; inactive = no such curve, though single readings can be large; an effect the other way counts as inactive or inconclusive.

Experiments:
[1] = molecular target: Thyrotropin-releasing hormone receptor (Homo sapiens) (UniProt P34981); experiment: qHTS assay to identify small molecule agonists of the thyrotropin-releasing hormone receptor (TRHR) signaling pathway (AID 1346891; calls by dose curve; also: series mostly up to about 58 µM)
In short: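 TRHR-expressing HEK293 cells were plated 18 h at 37 °C/5% CO2, loaded with calcium dye 2 h at 37 °C, then given compound in DMSO; fluorescence was read kinetically for 3 min at 1 s intervals.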

[2] = Human pregnane X receptor (PXR) small molecule agonists, qHTS cell viability counter screen (AID 1346977); also: nearly all actives have a fitted effect of over 50% in size; also: potency is read from the fitted curve at half-maximal effect
In short: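 PXR-Luc HepG2 cells in medium with 5% charcoal-stripped FBS were pre-incubated 5hr, then exposed to compounds for 24hr at 37C. Viability was read in the same wells by CellTiter-Fluor fluorescence, reagent added after 23hr with a 1hr incubation.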

[3] = Caspase-3/7 induction in HepG2 cells by small molecules, qHTS assay (AID 1346978); also: nearly all actives have a fitted effect of over 15% in size
In short: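 Wild-type HepG2 cells, 2,000/well, settled 5 hr at 37 C and 5% CO2, then compound-treated for 17 hr; caspase-3/7 activity read by luminescent Caspase-Glo 3/7 after 30 min at room temperature.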

[4] = Caspase-3/7 induction in CHO-K1 cells by small molecules, qHTS cell viability counter screen (AID 1346979); also: nearly all actives have a fitted effect of over 35% in size; also: potency is read from the fitted curve at half-maximal effect
In short: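 Wild-type CHO-K1 cells were seeded at 1,500 per well, rested 5hr at 37 C, then exposed to compounds in DMSO. After 16hr, CellTiter-Fluor reagent was added and fluorescence read 1hr later as the viability measure.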

[5] = Caspase-3/7 induction in CHO-K1 cells by small molecules, qHTS assay (AID 1346980); also: nearly all actives have a fitted effect of over 15% in size
In short: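 Wild-type CHO-K1 cells exposed to compounds for 17hr at 37 C, 5% CO2. Caspase-3/7 activity then measured by Caspase-Glo 3/7 luminescence after 30min at room temperature.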

[6] = molecular target: Nuclear receptor subfamily 1 group I member 2 (Homo sapiens) (UniProt O75469); experiment: Human pregnane X receptor (PXR) small molecule agonists, qHTS assay (AID 1346982); also: nearly all actives have a fitted effect of over 35% in size; also: potency is read from the fitted curve at half-maximal effect
In short: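 HepG2 PXR-Luc reporter line, 5% charcoal-stripped FBS; 5 hr pre-incubation, compound (DMSO) 24 hr at 37 C/5% CO2; ONE-Glo 30 min RT; luminescence read-out.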

[7] = molecular target: Cytochrome P450 2D6 (Homo sapiens) (UniProt P10635); experiment: Cytochrome P450 Family 2 Subfamily D Member 6 (CYP2D6) small molecule antagonists: luciferase reporter qHTS assay (AID 1671196); also: nearly all actives have a fitted effect of over 50% in size; also: potency is read from the fitted curve at half-maximal effect
In short: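 Luminogenic proluciferin substrate, CYP2D6 enzyme; 10 min RT preincubation with compound, NADPH regeneration system added, 1 h RT. Stop/detection reagent, 20 min RT, luminescence read (RLU). Signal proportional to CYP activity.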

[8] = molecular target: Cytochrome P450 2C19 (Homo sapiens) (UniProt P33261); experiment: Cytochrome P450 Family 2 Subfamily C Member 19 (CYP2C19) small molecule antagonists: luciferase reporter qHTS assay (AID 1671197); also: nearly all actives have a fitted effect of over 65% in size; also: potency is read from the fitted curve at half-maximal effect
In short: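 CYP2C19 P450-Glo, 1536-well qHTS. Cpd + enzyme/proluciferin substrate 10 min RT; + NADPH regen, 37C 1 h; stop with luciferin detection reagent, 20 min RT, luminescence (RLU). Pos ctrl ketoconazole.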

[9] = molecular target: Cytochrome P450 1A2 (Homo sapiens) (UniProt P05177); experiment: Cytochrome P450 Family 1 Subfamily A Member 2 (CYP1A2) small molecule antagonists: luciferase reporter qHTS assay (AID 1671199); also: nearly all actives have a fitted effect of over 50% in size; also: potency is read from the fitted curve at half-maximal effect
In short: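 Luminescence readout (relative luminescence units) after luciferin detection reagent, 20 min RT. Preceded by 1 h room-temperature CYP1A2 reaction with NADPH regeneration solution following 10 min compound preincubation with enzyme and proluciferin substrate. Furafylline positive control.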

[10] = molecular target: Voltage-gated inwardly rectifying potassium channel KCNH2 (Homo sapiens) (UniProt Q12809); experiment: Human Ether-a-go-go-Related Gene (hERG) channel small molecule antagonists: fluorescence cell-based qHTS assay (AID 1671200);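 also: hERG-expressing U2OS cells given a thallium stimulus after FluxOR II dye loading; series mostly up to about 77 µM; nearly all actives have a fitted effect of over 50% in size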
In short: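 U2OS cells expressing the channel were plated at 1000 cells/well, incubated overnight at 37 C, then loaded with FluxOR II thallium-sensitive dye for 1 h at room temperature in the dark, with a further 10 min at room temperature before stimulation.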

[11] = molecular target: Cytochrome P450 3A4 (Homo sapiens) (UniProt P08684); experiment: Cytochrome P450 Family 3 Subfamily A Member 4 (CYP3A4) small molecule antagonists: luciferase reporter qHTS assay (AID 1671201)
In short: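 P450-Glo CYP3A4 system with proluciferin substrate; compounds preincubated 10 min RT with enzyme-substrate mix, then NADPH regeneration added for 1 h RT. Detection reagent 20 min, luminescence read as relative luminescence units.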

[12] = molecular target: Cytochrome P450 2C9 (Homo sapiens) (UniProt P11712); experiment: Cytochrome P450 Family 2 Subfamily C Member 9 (CYP2C9) small molecule antagonists: luciferase reporter qHTS assay (AID 1671198); also: nearly all actives have a fitted effect of over 50% in size; also: potency is read from the fitted curve at half-maximal effect
In short: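 P450-Glo proluciferin substrate with CYP2C9 enzyme; 10 min RT preincubation, then NADPH regeneration 1 h at 37C; luciferin detection reagent 20 min RT, luminescence in relative luminescence units.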

[13] = molecular target: Nuclear receptor subfamily 1 group I member 2 (Rattus norvegicus) (UniProt Q9R1A7); experiment: Rat pregnane X receptor (rPXR) activation by small molecules, qHTS assay (AID 1346983); conditions: rPXR luciferase reporter cells, One-Glo luminescence, 24 h; max activation: hits give high values; also: nearly all actives have a fitted effect of over 20% in size
In short: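 Cell-based rPXR activation assay: rPXR cells, 2,000 per well, rested 5hr at 37 C, then exposed to compounds in DMSO for 24 hr at 37 C. Luciferase activity read by One-Glo luminescence after 30 min at room temperature.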

[14] = molecular target: Nuclear receptor subfamily 1 group I member 2 (Homo sapiens) (UniProt O75469); experiment: CYP3A4 induction through human pregnane X receptor (PXR) by small molecules, qHTS assay (AID 1346984); also: nearly all actives have a fitted effect of over 40% in size; also: potency is read from the fitted curve at half-maximal effect
In short: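 HepG2-derived DPX-2 line carrying PXR plus a CYP3A4-promoter luciferase reporter; cells plated 5 hr, compound-exposed 24 hr at 37C. CYP3A4 activity probed with 3uM (final) Luciferin-IPA for 3hr, then luciferase read after One-Glo.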

[15] = molecular target: Nuclear receptor subfamily 1 group I member 2 (Homo sapiens) (UniProt O75469); experiment: Human pregnane X receptor (PXR) activation by small molecules, qHTS assay (AID 1346985); also: nearly all actives have a fitted effect of over 40% in size
In short: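 DPX-2 cells (HepG2 co-transfected with a PXR response element and a CYP3A4-promoter luciferase construct) were seeded at 2,000 per well, rested 5 hr at 37C, then exposed to DMSO-dissolved compounds for 24 hr. Activation was read as luciferase luminescence.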

[16] = Caspase-3/7 induction in HepG2 cells by small molecules, qHTS cell viability counter screen (AID 1346981); also: series mostly up to about 92 µM; nearly all actives have a fitted effect of over 30% in size
In short: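 Fluorescence read-out of live-cell protease activity (CellTiter-Fluor) after 1 hr with reagent. This was measured in the same wells as the caspase-3/7 luminescence, on HepG2 cells exposed to DMSO-dissolved compounds for 16 hr at 37 C.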

Sequence of Cytochrome P450 3A4 (Homo sapiens) (P08684 whole entry, looked up): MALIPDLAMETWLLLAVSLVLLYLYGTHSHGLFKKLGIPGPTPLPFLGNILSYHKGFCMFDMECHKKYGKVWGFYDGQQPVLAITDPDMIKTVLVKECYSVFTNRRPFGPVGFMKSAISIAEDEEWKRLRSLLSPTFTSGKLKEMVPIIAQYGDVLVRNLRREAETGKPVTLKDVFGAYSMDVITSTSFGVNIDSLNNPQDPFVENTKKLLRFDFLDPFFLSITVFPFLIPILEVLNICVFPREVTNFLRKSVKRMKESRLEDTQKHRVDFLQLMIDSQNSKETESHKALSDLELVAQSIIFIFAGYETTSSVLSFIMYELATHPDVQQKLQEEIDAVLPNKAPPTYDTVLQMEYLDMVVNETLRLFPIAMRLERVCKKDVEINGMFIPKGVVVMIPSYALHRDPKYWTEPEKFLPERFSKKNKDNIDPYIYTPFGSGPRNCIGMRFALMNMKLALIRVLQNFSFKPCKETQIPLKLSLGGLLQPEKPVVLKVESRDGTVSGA
Sequence of Cytochrome P450 2C19 (Homo sapiens) (P33261 whole entry, looked up): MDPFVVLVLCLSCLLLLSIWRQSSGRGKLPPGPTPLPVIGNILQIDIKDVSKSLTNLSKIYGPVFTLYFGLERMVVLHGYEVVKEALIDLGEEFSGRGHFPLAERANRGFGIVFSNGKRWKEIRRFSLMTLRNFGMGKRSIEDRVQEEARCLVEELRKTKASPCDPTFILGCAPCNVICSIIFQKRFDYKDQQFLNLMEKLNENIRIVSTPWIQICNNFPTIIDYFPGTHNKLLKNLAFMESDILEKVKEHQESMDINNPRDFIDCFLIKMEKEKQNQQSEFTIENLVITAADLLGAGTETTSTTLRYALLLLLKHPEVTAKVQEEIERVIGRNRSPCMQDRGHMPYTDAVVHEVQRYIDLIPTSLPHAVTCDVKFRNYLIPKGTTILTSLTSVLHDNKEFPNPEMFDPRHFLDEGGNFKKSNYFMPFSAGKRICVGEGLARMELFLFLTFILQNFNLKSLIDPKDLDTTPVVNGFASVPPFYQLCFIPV
Sequence of Voltage-gated inwardly rectifying potassium channel KCNH2 (Homo sapiens) (Q12809 whole entry, looked up): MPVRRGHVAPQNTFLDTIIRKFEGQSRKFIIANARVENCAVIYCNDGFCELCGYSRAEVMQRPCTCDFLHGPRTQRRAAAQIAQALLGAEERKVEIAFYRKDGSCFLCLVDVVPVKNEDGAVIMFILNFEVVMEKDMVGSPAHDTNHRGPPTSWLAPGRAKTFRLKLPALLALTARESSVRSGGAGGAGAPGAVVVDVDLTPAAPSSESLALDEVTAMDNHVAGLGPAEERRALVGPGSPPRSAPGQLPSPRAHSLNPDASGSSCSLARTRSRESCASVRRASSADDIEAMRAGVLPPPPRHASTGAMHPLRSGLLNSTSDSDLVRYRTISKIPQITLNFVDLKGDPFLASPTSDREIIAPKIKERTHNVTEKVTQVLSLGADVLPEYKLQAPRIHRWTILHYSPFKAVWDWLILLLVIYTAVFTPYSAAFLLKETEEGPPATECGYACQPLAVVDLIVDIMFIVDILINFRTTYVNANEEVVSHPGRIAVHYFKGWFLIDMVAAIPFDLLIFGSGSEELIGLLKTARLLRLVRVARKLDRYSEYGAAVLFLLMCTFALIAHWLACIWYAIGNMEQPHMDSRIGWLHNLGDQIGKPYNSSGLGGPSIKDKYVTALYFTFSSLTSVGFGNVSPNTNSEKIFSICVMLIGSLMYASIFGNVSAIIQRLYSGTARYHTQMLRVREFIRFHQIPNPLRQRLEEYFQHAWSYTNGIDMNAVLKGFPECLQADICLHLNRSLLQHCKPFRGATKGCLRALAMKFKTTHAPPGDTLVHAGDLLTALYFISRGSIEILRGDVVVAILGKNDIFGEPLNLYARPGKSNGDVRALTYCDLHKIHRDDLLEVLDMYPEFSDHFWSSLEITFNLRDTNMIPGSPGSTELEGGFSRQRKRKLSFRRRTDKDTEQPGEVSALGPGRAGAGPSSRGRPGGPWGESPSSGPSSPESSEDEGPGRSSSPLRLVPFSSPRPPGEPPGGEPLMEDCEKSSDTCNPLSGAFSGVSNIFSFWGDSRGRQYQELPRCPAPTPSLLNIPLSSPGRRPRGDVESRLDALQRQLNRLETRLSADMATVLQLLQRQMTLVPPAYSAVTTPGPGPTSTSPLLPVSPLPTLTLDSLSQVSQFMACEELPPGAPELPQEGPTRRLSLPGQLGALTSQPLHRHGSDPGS
Sequence of Cytochrome P450 1A2 (Homo sapiens) (P05177 whole entry, looked up): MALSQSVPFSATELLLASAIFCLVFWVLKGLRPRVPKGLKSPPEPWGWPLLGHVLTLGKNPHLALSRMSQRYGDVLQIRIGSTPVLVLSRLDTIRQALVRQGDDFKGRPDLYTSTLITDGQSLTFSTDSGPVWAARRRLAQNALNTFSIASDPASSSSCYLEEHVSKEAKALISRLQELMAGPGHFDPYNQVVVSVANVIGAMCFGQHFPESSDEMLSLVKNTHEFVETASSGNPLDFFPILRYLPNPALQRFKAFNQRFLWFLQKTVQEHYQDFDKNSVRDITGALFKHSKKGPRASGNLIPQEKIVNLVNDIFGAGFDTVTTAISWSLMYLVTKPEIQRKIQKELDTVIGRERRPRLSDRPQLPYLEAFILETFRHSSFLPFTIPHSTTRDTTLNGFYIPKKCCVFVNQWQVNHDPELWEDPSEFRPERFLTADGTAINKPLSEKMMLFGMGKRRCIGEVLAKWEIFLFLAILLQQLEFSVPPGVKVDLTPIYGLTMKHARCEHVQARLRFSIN
Sequence of Cytochrome P450 2C9 (Homo sapiens) (P11712 whole entry, looked up): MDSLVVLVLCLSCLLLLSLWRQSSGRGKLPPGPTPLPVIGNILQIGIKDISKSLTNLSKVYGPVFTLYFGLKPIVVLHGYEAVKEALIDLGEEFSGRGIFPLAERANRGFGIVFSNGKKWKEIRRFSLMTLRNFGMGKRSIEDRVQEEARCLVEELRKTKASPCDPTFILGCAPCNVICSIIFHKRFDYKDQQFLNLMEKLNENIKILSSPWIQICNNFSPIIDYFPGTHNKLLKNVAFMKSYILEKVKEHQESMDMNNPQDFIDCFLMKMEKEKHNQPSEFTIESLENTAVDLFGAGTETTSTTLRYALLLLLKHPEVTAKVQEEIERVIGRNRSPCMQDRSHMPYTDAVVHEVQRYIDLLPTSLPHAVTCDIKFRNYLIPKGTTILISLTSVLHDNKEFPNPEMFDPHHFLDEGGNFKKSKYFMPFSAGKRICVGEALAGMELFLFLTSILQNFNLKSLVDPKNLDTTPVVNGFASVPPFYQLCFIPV
Sequence of Nuclear receptor subfamily 1 group I member 2 (Homo sapiens) (O75469 whole entry, looked up): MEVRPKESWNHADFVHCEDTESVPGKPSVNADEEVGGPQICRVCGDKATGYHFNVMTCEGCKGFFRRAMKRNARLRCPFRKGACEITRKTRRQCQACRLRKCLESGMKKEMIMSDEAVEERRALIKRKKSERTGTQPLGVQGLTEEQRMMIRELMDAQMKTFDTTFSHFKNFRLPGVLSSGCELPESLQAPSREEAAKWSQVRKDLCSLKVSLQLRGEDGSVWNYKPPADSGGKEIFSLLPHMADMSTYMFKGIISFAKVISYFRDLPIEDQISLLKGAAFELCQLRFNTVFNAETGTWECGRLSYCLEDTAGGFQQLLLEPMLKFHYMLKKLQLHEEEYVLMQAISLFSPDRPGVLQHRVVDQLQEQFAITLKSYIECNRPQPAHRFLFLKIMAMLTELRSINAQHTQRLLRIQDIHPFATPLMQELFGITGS
Sequence of Thyrotropin-releasing hormone receptor (Homo sapiens) (P34981 whole entry, looked up): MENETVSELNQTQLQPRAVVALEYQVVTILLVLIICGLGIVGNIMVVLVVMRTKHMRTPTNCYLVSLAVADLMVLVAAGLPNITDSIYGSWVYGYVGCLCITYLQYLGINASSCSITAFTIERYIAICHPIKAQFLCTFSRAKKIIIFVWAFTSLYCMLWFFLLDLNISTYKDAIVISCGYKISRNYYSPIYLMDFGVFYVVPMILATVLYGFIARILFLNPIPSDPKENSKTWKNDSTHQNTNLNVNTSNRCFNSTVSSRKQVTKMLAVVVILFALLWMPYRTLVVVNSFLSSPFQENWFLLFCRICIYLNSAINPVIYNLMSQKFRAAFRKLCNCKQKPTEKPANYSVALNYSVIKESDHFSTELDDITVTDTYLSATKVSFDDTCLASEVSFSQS
Sequence of Cytochrome P450 2D6 (Homo sapiens) (P10635 whole entry, looked up): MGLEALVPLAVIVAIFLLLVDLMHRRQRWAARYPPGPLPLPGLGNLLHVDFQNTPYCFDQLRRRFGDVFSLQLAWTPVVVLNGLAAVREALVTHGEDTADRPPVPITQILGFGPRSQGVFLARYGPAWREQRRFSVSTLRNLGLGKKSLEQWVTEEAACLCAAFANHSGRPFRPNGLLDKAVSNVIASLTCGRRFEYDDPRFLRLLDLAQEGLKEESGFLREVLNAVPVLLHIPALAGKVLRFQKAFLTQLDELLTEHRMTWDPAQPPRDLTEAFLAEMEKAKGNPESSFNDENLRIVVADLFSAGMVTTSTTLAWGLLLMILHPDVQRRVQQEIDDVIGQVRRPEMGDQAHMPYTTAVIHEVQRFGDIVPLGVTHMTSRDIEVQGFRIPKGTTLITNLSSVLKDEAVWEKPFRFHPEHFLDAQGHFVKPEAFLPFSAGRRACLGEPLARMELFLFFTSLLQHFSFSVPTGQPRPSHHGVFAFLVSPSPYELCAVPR
Sequence of Nuclear receptor subfamily 1 group I member 2 (Rattus norvegicus) (Q9R1A7 whole entry, looked up): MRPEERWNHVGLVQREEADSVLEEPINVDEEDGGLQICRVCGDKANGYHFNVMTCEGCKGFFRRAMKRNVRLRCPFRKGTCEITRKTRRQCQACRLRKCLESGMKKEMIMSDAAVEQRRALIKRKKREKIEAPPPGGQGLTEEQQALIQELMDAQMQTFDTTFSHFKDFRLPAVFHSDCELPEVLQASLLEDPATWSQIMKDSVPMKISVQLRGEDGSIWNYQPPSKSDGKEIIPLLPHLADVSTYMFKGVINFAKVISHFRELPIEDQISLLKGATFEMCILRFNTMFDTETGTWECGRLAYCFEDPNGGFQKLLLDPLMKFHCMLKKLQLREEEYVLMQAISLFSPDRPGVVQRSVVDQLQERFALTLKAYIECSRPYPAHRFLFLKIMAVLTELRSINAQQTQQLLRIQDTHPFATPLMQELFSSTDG

Row | Structure (SMILES) | Potency [1] | Potency [2] | Potency [3] | Potency [4] | Potency [5] | Potency [6] | Potency [7] | Potency [8] | Potency [9] | Potency [10] | Potency [11] | Potency [12] | max activation [13] [%] | Potency [14] | Potency [15] | Potency [16]
1 | C=C(C)C(=O)OCCOCCOC(=O)C(=C)C | inactive | inactive | inactive | inactive | inactive | inactive | inactive | 8.94 µM (active) | 15.9 µM (active) | inactive | inactive |  |  |  |  | 
2 | FC(F)(F)c1ccccc1Cl | inactive | inactive | inactive | inactive | inactive | inactive | 46 µM (active) |  | inactive | inactive |  | inactive |  |  |  | 
3 | O=C1C(=O)c2ccccc2C(O)=C1C1CCC(c2ccc(Cl)cc2)CC1 (stereo unspecified) | inactive | 11.9 µM (active) | inactive | 16.8 µM (active) | inactive |  | inactive | inactive | inactive | inactive | inactive |  | 0.127 | 2.51 µM (active) | inactive | 
4 | C=Cc1ccc(S(=O)(=O)O)cc1 | inactive | inactive | inactive |  | inactive | 38.6 µM (active) | inactive | inactive | 71 µM (active) | inactive | inactive |  | -2.52 | inactive | inactive | inactive
5 | CCCCCC[C@@H](O)C/C=C\CCCCCCCC(=O)O | inactive | inactive | inactive | inactive | inactive | inactive | inactive |  | inactive | inactive |  |  |  |  |  | 
6 | CCCCCCNC(=O)n1cc(F)c(=O)[nH]c1=O | inactive | inactive | inactive |  | inactive | 15 µM (active) |  | 34.7 µM (active) | inactive | inactive | inactive | 15.5 µM (active) | -10.4 | 0.794 µM (active) |  | 
7 | Oc1c(I)cc(I)c2cccnc12 | inactive | inactive | inactive |  | inactive |  | inactive | inactive | inactive | inactive | inactive | inactive |  |  |  | inactive
8 | CC(CO)CO | inactive | inactive | inactive | inactive | inactive | inactive | inactive | inactive | inactive | inactive | inactive |  |  |  |  | 
